PubChem BioAssay AID504834 (National Center for Advancing Translational Sciences (NCATS), 2011)
Out of some 320,000 compounds screened, about 22,000 (6.9%) were called active. Another 27% or so got no clear call; they are omitted. Calls come from the whole dose curve; as a rule, active = well fitted inhibition curve with a large enough effect; inconclusive = small, poorly fitted or top-dose-only effect, or another doubt; inactive = no such curve, though single readings can be large or run the other way. The list comes from a sample in which actives are over-represented; it also holds similar structures and randomly drawn compounds. A call without a number means that no potency is given here.

Test: Primary qHTS for delayed death inhibitors of the malarial parasite plastid, 96 hour incubation
Conditions: P. falciparum luciferase reporter growth; series mostly up to 28.7 µM
Method in brief: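 Readout is luminescence from an integrated firefly luciferase in P. falciparum. Red cells, 2% hematocrit and 0.05% parasitemia final, were cultured with compound through two parasite generations (96 hours) at 37 C, 5% CO2.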
Potency is the fitted concentration of half-maximal effect.

Compound | Potency
NC(=O)COC(=O)c1ccc2c(c1)C(=O)N(Cc1ccco1)C2=O | inactive
CCc1cccc(CC)c1NC(=S)Nc1ccc2cn[nH]c2c1 | inactive
COc1ccc(C2N=C(N)N=C(N)N2c2ccccc2)cc1OC (stereo not given) | 2.62 µM (active)
COc1cccc(CNS(=O)(=O)c2cc3c(cc2C)n(C)c(=O)c(=O)n3C)c1 | inactive
CCOc1ccc(-c2cc(C)[n+](CCN(CC)CC)c(-c3ccc(OCC)cc3)c2)cc1 | 0.37 µM (active)
CCOc1ccc(S(=O)(=O)Nc2ccc(OC)nc2)cc1 | inactive
O=C(Cc1cccs1)Nc1ccc([N+](=O)[O-])cc1 | inactive
COc1ccc(N2C(=O)C(CC(=O)Nc3ccccc3)N(Cc3ccc(OC)c(OC)c3)C2=O)cc1 (stereo not given) | inactive
CC(=O)Nc1ccc(NC(=O)C2CCCN(S(=O)(=O)c3ccc(Cl)cc3)C2)cc1 (stereo not given) | inactive
CCC(=O)Nc1nnc(S(=O)(=O)N2CCCc3ccccc32)s1 | inactive
CC1=NNC(=O)C1CC(=O)N/N=C/c1ccncc1 (stereo not given) | inactive
COc1cc(OC)cc(C(=O)Nc2ccc(S(=O)(=O)Nc3cc(C)on3)cc2)c1 | inactive
Cc1ccc(C(=O)N2CCCC(c3ccccc3)=N2)cc1 | inactive
CCOc1ccc(-n2c(SCC(N)=O)nnc2-c2ccco2)cc1 | 3.7 µM (active)
CCOc1ccc(NC(=O)CCS(=O)(=O)c2ccc3c(c2)CCCN3C(=O)CC)cc1 | 9.28 µM (active)
Cc1ccc(S(=O)(=O)NC(=O)COc2ccccc2C)cc1 | inactive
COc1ccc(C(=O)OC(C)C(=O)NC2CCCC2)cc1S(=O)(=O)N1CCOCC1 (stereo not given) | inactive
CC(C)Oc1cccc(C(=O)C2CCCN(C3CCOCC3)C2)c1 (stereo not given) | inactive
COc1ccc(C2CC(c3cccs3)=NN2c2ccccc2)cc1 (stereo not given) | inactive
COc1cccc(NC(=O)CN2CCN(c3nc(-c4cccc(OC)c4)cs3)CC2)c1 | inactive
CCc1ccc(NC(=O)NC(C)c2ccc3c(c2)OCO3)cc1 (stereo not given) | inactive
Cc1sc(NC(=O)c2ccc3ncsc3c2)c(C(N)=O)c1C | inactive
CC(=O)c1ccc(NC(=O)CCc2nnc3ccc(NCc4ccco4)nn23)cc1 | inactive
C[C@@H]1CC[C@@]2(OC1)O[C@H]1C[C@H]3[C@@H]4CC=C5C[C@@H](O)[C@H](O)C[C@]5(C)C4CC[C@]3(C)[C@H]1[C@@H]2C (stereo not given in full) | inactive
Cc1c(C(=O)N/N=C/c2ccccc2)[nH]c2c([N+](=O)[O-])cccc12 | inactive
CC1CN(C(=O)CCC(=O)NCc2cccnc2)c2ccccc2O1 (stereo not given) | inactive
Cc1cc(S(=O)(=O)N2CCOCC2)ccc1OCC(=O)N1CCOCC1 | inactive
Cn1c(SCC(=O)N/N=C/c2ccc(O)c(O)c2)nc2ccccc21 | inactive
Cc1cc(-c2ccc(S(=O)(=O)N3CCN(c4cccc(C(F)(F)F)c4)CC3)s2)on1 | 13.1 µM (active)
CC1(C)Cc2cccc(OCC(=O)Nc3nccs3)c2O1 | inactive
